# In PubChem BioAssay (NCI):
# This is part of a sample that, as a whole, favours compounds with a hit. Of some 83,000 tested, about 20% had one in any assay.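 Activity criterion: percent growth below 10, measured after cells in 96-well plates were exposed to a single compound concentration for 48 hours.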 A number with no mark means an inactive call. Activity calls are given as the source filed them.
# Key:
# Test in all cases: NCI-60 one-dose screen, 48 h (100 = growth as untreated, 0 = no growth, -100 = all killed)
# SK-MEL-2 melanoma = details: 10 µM unless noted
# UO-31 renal = details: 10 µM unless noted
# TK-10 renal = details: 10 µM unless noted
# ACHN renal = details: 10 µM unless noted
# CAKI-1 renal = details: 10 µM unless noted
# A498 renal = details: 10 µM unless noted
# CCRF-CEM leukemia = details: 10 µM
# MOLT-4 leukemia = details: 10 µM unless noted
# SR leukemia = details: 10 µM unless noted
# RPMI-8226 leukemia = details: 10 µM unless noted
# OVCAR-8 ovarian = details: 10 µM unless noted
# OVCAR-5 ovarian = details: 10 µM unless noted
# OVCAR-4 ovarian = details: 10 µM unless noted
# SK-OV-3 ovarian = details: 10 µM unless noted
# IGROV1 ovarian = details: 10 µM unless noted
# OVCAR-3 ovarian = details: 10 µM unless noted
# NCI/ADR-RES ovarian = details: 10 µM unless noted
# EKVX NSCLC = details: 10 µM
# SN12C renal = details: 10 µM unless noted
# HS 578T breast = details: 10 µM unless noted
Structure (SMILES),growth (SK-MEL-2 melanoma),growth (UO-31 renal),growth (TK-10 renal),growth (ACHN renal),growth (CAKI-1 renal),growth (A498 renal),growth (CCRF-CEM leukemia),growth (MOLT-4 leukemia),growth (SR leukemia),growth (RPMI-8226 leukemia),growth (OVCAR-8 ovarian),growth (OVCAR-5 ovarian),growth (OVCAR-4 ovarian),growth (SK-OV-3 ovarian),growth (IGROV1 ovarian),growth (OVCAR-3 ovarian),growth (NCI/ADR-RES ovarian),growth (EKVX NSCLC),growth (SN12C renal),growth (HS 578T breast)
N#Cc1ccc(OCc2nc(N)nc(N)c2-c2ccc(Cl)c(Cl)c2)cc1,29.8%,40.4%,40.9%,19.4%,13.9%,38.5%,18.5%,22.9%,26%,67.7%,19.5%,36.9%,98.6%,38.5%,24.3%,45.8%,38.9%,–,–,–
CC(CCN1CCN(CCC(C)CC(C)(C)C)C1CC(C)CC(C)(C)C)CC(C)(C)C (stereo unspecified),–,66.2%,85.2%,90.4%,96.4%,112%,83.1%,88.7%,5.62% (active),76.4%,89.8%,90.4%,98.2%,96.4%,81.7%,73.3%,98.3%,82.6%,91.2%,112%
CC1(C)N=C(N)N=C(N)N1c1cccc(CCCCOc2ccccc2)c1,70.7%,84.2%,24%,35.1%,67.7%,49.7%,13.2%,14.1%,31.6%,–,19.9%,29.6%,61%,41.8%,–,26.5%,107%,–,–,–
CC(=O)Oc1cc2ccccc2cc1C(C)C,85.7%,88.7%,–,97.4%,106%,81%,–,109%,–,109%,104%,98.9%,108%,104%,123%,115%,116%,–,111%,99.8%
COc1cc(OC)c(/C=C/c2ccc3ccccc3[n+]2C)c(OC)c1,-4.21% (active),65.9%,–,–,68.4%,7.12% (active),–,-50.3% (active),–,-20.9% (active),9.25% (active),22.3%,28.8%,27.1%,14.8%,1.43% (active),97.4%,–,12.3%,34.4%
COc1cc(-c2nn(-c3ccc(NC(=O)Nc4cc(C(F)(F)F)cc(C(F)(F)F)c4)cc3)cc2-c2ccncc2)ccc1Cl,–,-7.1% (active),-32.5% (active),4.08% (active),-12.5% (active),-1.9% (active),16.6%,7.23% (active),-0.776% (active),-2.24% (active),9.59% (active),18.8%,-12.2% (active),-3.31% (active),8.43% (active),-20.9% (active),3.86% (active),-1.64% (active),17.3%,-34% (active)
C[n+]1c2ccccc2c(Nc2ccc(NS(=O)(=O)CCCCN=C(N)N)cc2)c2ccc(N)cc21,86.2%,50.2%,–,24.1%,43.2%,50.8%,–,-13% (active),–,48.6%,54.4%,71.9%,72.9%,51%,45.9%,68.5%,97.5%,–,17.8%,34.5%
O=C(c1ccccc1)c1ccccc1-c1ccccc1,–,44.5%,8.04% (active),33.7%,17.4%,43.1%,11%,30.4%,19.2%,13.6%,36.7%,52.6%,83.3%,23.5%,41.7%,13.3%,-23.7% (active),58.8%,31.3%,-6.36% (active)
CN1NC(c2ccccc2)NN(C)C1=O,110%,67.8%,–,95.1%,85.4%,119%,–,–,–,105%,103%,109%,101%,104%,109%,112%,101%,–,98.4%,113%
